Active and inactive are the calls of the source. The calls were made as follows: active = hit-call score of the fitted dose curve at least 0.9, where 1 is the maximum; inactive = score below 0.9.
Columns and labels:
Conditions in all cases: mRNA level, 48 h; actives raise or lower the signal
[1] = read-out: MicroRNA 122 (MIR122), gene 406906; experiment: LTEA_HepaRG_MIR122: Life Technologies and Expression Analysis (LTEA) Assay for MicroRNA 122 (MIR122) using HepaRG (AID 2283516); also: the transcript read is the microRNA miR-122
Outline: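 HepaRG, 48 h exposure, 8-pt half-log from 100 uM, 0.5% DMSO; TaqMan qRT-PCR; bidirectional fit vs DMSO.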

[2] = read-out: matrix metalloproteinase-10 (MMP10), MMP10 (gene 4319); experiment: LTEA_HepaRG_MMP10: Life Technologies and Expression Analysis (LTEA) Assay for matrix metalloproteinase-10 (MMP10) using HepaRG (AID 2283517)
Outline: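 Differentiated HepaRG cells in serum-free induction medium exposed 48 h in duplicate to 8-point half-log series up to 100 uM in 0.5% DMSO. mRNA quantified by qRT-PCR, normalised to ACTB, GAPDH, POLR2A; bidirectional fit versus DMSO.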

MYC, MYC (gene 4609) = experiment: LTEA_HepaRG_MYC: Life Technologies and Expression Analysis (LTEA) Assay for MYC using HepaRG (AID 2283518)
Outline: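 Differentiated HepaRG cells exposed 48 h in serum-free induction medium to 8 concentrations (top 100 uM, half-log steps; 0.5% DMSO), duplicate. MYC mRNA measured by Fluidigm qRT-PCR, normalized to ACTB, GAPDH, POLR2A; bidirectional fit versus DMSO.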

[3] = read-out: matrix metalloproteinase-3 (MMP3), MMP3 (gene 4314); experiment: LTEA_HepaRG_MMP3: Life Technologies and Expression Analysis (LTEA) Assay for matrix metalloproteinase-3 (MMP3) using HepaRG (AID 2283519)
Outline: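 HepaRG cells (~100,000/well) in serum-free induction medium were dosed in duplicate for 48 h with an 8-point half-log series from 100 uM, 0.5% DMSO. MMP3 mRNA was quantified by Fluidigm TaqMan qRT-PCR, normalized to three housekeeping genes.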

[4] = read-out: Paternally Expressed 10 (PEG10), PEG10 (gene 23089); experiment: LTEA_HepaRG_PEG10: Life Technologies and Expression Analysis (LTEA) Assay for Paternally Expressed 10 (PEG10) using HepaRG (AID 2283520)
Outline: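 Chemicals tested on HepaRG cells for 48 h, highest concentration 100 uM. PEG10 expression assessed by qRT-PCR relative to DMSO control.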

[5] = read-out: Protein phosphatase 2A (PPP2R4), PTPA (gene 5524); experiment: LTEA_HepaRG_PPP2R4: Life Technologies and Expression Analysis (LTEA) Assay for Protein phosphatase 2A (PPP2R4) using HepaRG (AID 2283522)
Outline: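 Gene-expression endpoint in HepaRG hepatic cells: 48 h treatment across eight half-log concentrations up to 100 uM in 0.5% DMSO. PPP2R4 mRNA by qRT-PCR, normalized to three endogenous control genes.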

[6] = read-out: solute carrier (SLC22A1), SLC22A1 (gene 6580); experiment: LTEA_HepaRG_SLC22A1: Life Technologies and Expression Analysis (LTEA) Assay for solute carrier (SLC22A1) using HepaRG (AID 2283524)
Outline: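 Differentiated human HepaRG cells in serum-free induction medium, exposed 48 h in duplicate to 8-point half-log series from 100 µM top in 0.5% DMSO. SLC22A1 mRNA by TaqMan qRT-PCR normalized to ACTB, GAPDH, POLR2A; bidirectional fit versus DMSO.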

[7] = read-out: Pyruvate Dehydrogenase Kinase 4 (PDK4), PDK4 (gene 5166); experiment: LTEA_HepaRG_PDK4: Life Technologies and Expression Analysis (LTEA) Assay for Pyruvate Dehydrogenase Kinase 4 (PDK4) using HepaRG (AID 2283525)
Outline: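 HepaRG cells plated 48 h, then switched to serum-free induction medium and exposed in duplicate for 48 h to 8 half-log concentrations from 100 uM in 0.5% DMSO. PDK4 mRNA measured by qRT-PCR, normalized to ACTB, GAPDH and POLR2A; bidirectional fit versus DMSO.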

[8] = read-out: NAD(P)H dehydrogenase [quinone] 1 (NQO1), NQO1 (gene 1728); experiment: LTEA_HepaRG_NQO1: Life Technologies and Expression Analysis (LTEA) Assay for NAD(P)H dehydrogenase [quinone] 1 (NQO1) using HepaRG (AID 2283526)
Outline: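 Human HepaRG hepatic cells received chemicals for 48 h in serum-free induction medium with 0.5% DMSO, up to 100 uM. Expression was assessed by TaqMan qRT-PCR against housekeeping controls and fitted bidirectionally against DMSO.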

[9] = read-out: Nuclear factor erythroid 2-related factor 2 (Homo sapiens) (UniProt Q16236); experiment: LTEA_HepaRG_NFE2L2: Life Technologies and Expression Analysis (LTEA) Assay for Nuclear factor erythroid 2-related factor 2 (NFE2L2) Transcription Factor using HepaRG (AID 2283527)
Outline: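 Differentiated human HepaRG cells, serum-free induction medium, exposed 48 h in duplicate to eight half-log concentrations up to 100 uM in 0.5% DMSO. NFE2L2 mRNA by Fluidigm TaqMan qRT-PCR, normalised to ACTB, GAPDH, POLR2A; bidirectional change versus DMSO.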

[10] = read-out: Signal transducer and activator of transcription 3 (Homo sapiens) (UniProt P40763); experiment: LTEA_HepaRG_STAT3: Life Technologies and Expression Analysis (LTEA) Assay for Signal transducer and activator of transcription (STAT3) using HepaRG (AID 2283529)
Outline: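 Differentiated HepaRG cells, serum-free induction medium, dosed 48 h in duplicate, 8 half-log concentrations from 100 uM in 0.5% DMSO. STAT3 mRNA by qRT-PCR, normalised to ACTB, GAPDH, POLR2A; bidirectional fit versus DMSO.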

[11] = read-out: solute carrier (SLCO1B1), SLCO1B1 (gene 10599); experiment: LTEA_HepaRG_SLCO1B1: Life Technologies and Expression Analysis (LTEA) Assay for solute carrier (SLCO1B1) using HepaRG (AID 2283530)
Outline: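 Differentiated human HepaRG cells were exposed for 48 h in serum-free induction medium to eight half-log concentrations, top 100 uM, in 0.5% DMSO. SLCO1B1 mRNA was measured by qRT-PCR, normalized to ACTB, GAPDH and POLR2A, and fitted bidirectionally against DMSO.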

[12] = read-out: sulfotransferase 2A1 (SULT2A1), SULT2A1 (gene 6822); experiment: LTEA_HepaRG_SULT2A1: Life Technologies and Expression Analysis (LTEA) Assay for sulfotransferase 2A1 (SULT2A1) using HepaRG (AID 2283531)
Outline: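 HepaRG human liver cells, 48 h exposure in serum-free induction medium to 8 half-log concentrations topping at 100 µM (0.5% DMSO), duplicate wells. SULT2A1 mRNA measured by TaqMan qRT-PCR, normalized to ACTB/GAPDH/POLR2A; bidirectional fit against DMSO.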

[13] = read-out: Transforming Growth Factor (TGFA), TGFA (gene 7039); experiment: LTEA_HepaRG_TGFA: Life Technologies and Expression Analysis (LTEA) Assay for Transforming Growth Factor (TGFA) using HepaRG (AID 2283532)
Outline: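 Differentiated HepaRG cells exposed 48 hours in serum-free induction medium, 0.5% DMSO vehicle, 8-point half-log series from 100 uM, in duplicate. TGFA mRNA by TaqMan qRT-PCR, normalised to ACTB, GAPDH, POLR2A; bidirectional fit versus DMSO.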

[14] = read-out: Transforming Growth Factor (TGFB1), TGFB1 (gene 7040); experiment: LTEA_HepaRG_TGFB1: Life Technologies and Expression Analysis (LTEA) Assay for Transforming Growth Factor (TGFB1) Transporter using HepaRG (AID 2283533)
Outline: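 Differentiated HepaRG cells exposed 48 hr in serum-free induction medium to eight half-log concentrations up to 100 uM (0.5% DMSO), duplicate; TGFB1 mRNA by TaqMan qRT-PCR normalised to ACTB, GAPDH, POLR2A; bidirectional fit against DMSO.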

TIMP1, TIMP1 (gene 7076) = experiment: LTEA_HepaRG_TIMP1: Life Technologies and Expression Analysis (LTEA) Assay for TIMP1 using HepaRG (AID 2283534)
Outline: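 Differentiated HepaRG cells exposed 48 h in serum-free induction medium, duplicates, eight half-log concentrations from 100 uM in 0.5% DMSO. TIMP1 mRNA by qRT-PCR normalized to ACTB, GAPDH, POLR2A; bidirectional fitting against DMSO.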

[15] = read-out: Tumor necrosis factor receptor 1 (TNFRSF1A), TNFRSF1A (gene 7132); experiment: LTEA_HepaRG_TNFRSF1A: Life Technologies and Expression Analysis (LTEA) Assay for Tumor necrosis factor receptor 1 (TNFRSF1A) using HepaRG (AID 2283535)
Outline: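 Differentiated HepaRG cells in serum-free induction medium, exposed 48 h in duplicate to 8 half-log concentrations up to 100 uM in 0.5% DMSO. TNFRSF1A mRNA by Fluidigm TaqMan qRT-PCR, normalized to ACTB, GAPDH, POLR2A; bidirectional fit.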

[16] = read-out: succinate dehydrogenase complex iron sulfur subunit B (SDHB), SDHB (gene 6390); experiment: LTEA_HepaRG_SDHB: Life Technologies and Expression Analysis (LTEA) Assay for succinate dehydrogenase complex iron sulfur subunit B (SDHB) using HepaRG (AID 2283528)
Outline: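 HepaRG cells (~100,000/well, plated 48 h) exposed in duplicate for 48 h in serum-free induction medium to 8-point half-log series from 100 uM in 0.5% DMSO; mRNA by qRT-PCR normalised to ACTB, GAPDH, POLR2A; bidirectional fit versus DMSO.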

Measured: AC50

Nuclear factor erythroid 2-related factor 2 (Homo sapiens), sequence (Q16236 whole entry, looked up): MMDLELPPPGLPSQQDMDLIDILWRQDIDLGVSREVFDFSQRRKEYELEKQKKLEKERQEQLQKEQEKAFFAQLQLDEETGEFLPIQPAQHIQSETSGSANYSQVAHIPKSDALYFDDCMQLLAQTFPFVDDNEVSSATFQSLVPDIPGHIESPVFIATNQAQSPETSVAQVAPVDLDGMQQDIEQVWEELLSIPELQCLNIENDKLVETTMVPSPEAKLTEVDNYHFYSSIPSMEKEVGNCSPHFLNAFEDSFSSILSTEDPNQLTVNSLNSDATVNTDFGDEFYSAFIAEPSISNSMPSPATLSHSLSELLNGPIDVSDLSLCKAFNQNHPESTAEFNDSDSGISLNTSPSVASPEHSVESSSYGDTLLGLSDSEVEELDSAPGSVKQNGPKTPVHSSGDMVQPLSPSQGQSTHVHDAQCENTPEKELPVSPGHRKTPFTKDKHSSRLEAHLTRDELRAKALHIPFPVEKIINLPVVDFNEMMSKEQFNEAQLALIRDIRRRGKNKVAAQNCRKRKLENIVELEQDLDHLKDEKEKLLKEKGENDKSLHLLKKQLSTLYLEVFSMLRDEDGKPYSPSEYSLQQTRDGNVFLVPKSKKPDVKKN
Signal transducer and activator of transcription 3 (Homo sapiens), sequence (P40763 whole entry, looked up): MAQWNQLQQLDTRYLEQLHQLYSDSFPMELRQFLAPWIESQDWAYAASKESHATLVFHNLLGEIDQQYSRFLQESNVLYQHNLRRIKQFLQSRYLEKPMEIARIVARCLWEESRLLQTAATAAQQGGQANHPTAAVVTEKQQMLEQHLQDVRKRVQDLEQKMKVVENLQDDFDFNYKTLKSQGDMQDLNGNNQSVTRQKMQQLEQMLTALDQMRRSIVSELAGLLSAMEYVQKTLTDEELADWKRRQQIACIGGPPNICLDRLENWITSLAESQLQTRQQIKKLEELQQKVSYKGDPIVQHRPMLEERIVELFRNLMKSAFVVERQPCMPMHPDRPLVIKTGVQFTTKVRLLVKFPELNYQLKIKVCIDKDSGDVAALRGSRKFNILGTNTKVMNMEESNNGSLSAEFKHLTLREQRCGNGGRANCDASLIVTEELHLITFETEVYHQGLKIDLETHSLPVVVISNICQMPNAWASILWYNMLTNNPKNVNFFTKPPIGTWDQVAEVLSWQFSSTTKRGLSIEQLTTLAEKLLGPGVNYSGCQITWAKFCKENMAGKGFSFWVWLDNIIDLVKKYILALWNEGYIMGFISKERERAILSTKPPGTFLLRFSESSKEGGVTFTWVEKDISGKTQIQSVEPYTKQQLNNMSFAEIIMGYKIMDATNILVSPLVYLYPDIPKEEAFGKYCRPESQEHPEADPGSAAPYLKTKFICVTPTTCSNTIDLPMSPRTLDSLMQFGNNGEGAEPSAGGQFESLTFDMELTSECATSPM

CC(C)C(=O)OCC(C)(C)C(OC(=O)C(C)C)C(C)C (stereo not given)
not listed: [16]
inactive: all other assays above

CC(c1ccc(O)cc1)(c1ccc(O)cc1)c1ccc(O)cc1
active: [1] 77.9 µM | [2] 50 µM | MYC, MYC (gene 4609) 94.2 µM | [5] 69.7 µM | [7] 70.9 µM | [9] 73.9 µM | [10] 90.9 µM | [12] 84 µM | TIMP1, TIMP1 (gene 7076) 85.3 µM
inactive: [3] | [8] | [11] | [13] | [14] | [15]

ClC1=C(Cl)[C@]2(Cl)[C@@H]3[C@H]4C[C@H]([C@@H]5O[C@H]45)[C@@H]3[C@@]1(Cl)C2(Cl)Cl
active: [1] 31.6 µM | MYC, MYC (gene 4609) 11 µM | [11] 13.8 µM
not listed: [6] | [16]
inactive: all other assays above

O=C(O)C(F)(F)C(F)(F)C(F)(F)C(F)(F)C(F)(F)C(F)(F)C(F)(F)C(F)(F)F
inactive: [3] | [4] | [5] | [8] | [16] | [10] | TIMP1, TIMP1 (gene 7076) | [15]
active: [1] 74.4 µM | [2] 76.9 µM | MYC, MYC (gene 4609) 78.7 µM | [7] 32.8 µM | [9] 74.9 µM | [11] 90.8 µM | [12] 77.4 µM | [13] 67.1 µM | [14] 73.5 µM
